Drawing on ChEMBL document CHEMBL4513216, “Probing the Open Global Health Chemical Diversity Library for Multistage-Active Starting Points for Next-Generation Antimalarials” (ACS Infect Dis, 2020), this text covers INHIBITION for 105 molecules.

Hit rate of the full screen: of about 69,000 compounds, about 8,600 (12%) showed an effect of 50% or more. The sample as a whole holds a higher share of strong results than the screen did.

The test deals with Plasmodium berghei. The test is described as follows: Screen against P. berghei liver stage (PbLuc), transformed with Luciferase, at 10uM. The class given is functional, HepG2. As to conditions: tested at 10 uM.
Turning to `CCc1cc(CNC(=O)N2CCN(c3nc(C)c(C)s3)CC2)on1`, the INHIBITION is listed as 32.4%.
In the case of `CC(C)c1nnc2n1CCN(Cc1ncc(-c3ccccc3)o1)C2` it was 38.85%; in that of `CCCc1noc(C2CCCCN2C(=O)CCc2cnn(C)c2)n1` (stereo not given), 1.56%; in that of `Cc1nccn1-c1ccc(CNC(=O)c2ccc(O)nc2)cn1`, 38.3%.
On to `c1ccc2sc(NCC3(N4CCOCC4)CCSC3)nc2c1` (stereo not given), for which the INHIBITION is listed as 18.3%.
Take `Cc1cc(C(=O)NCc2ccnc(N3CCN(C)CC3)c2)sc1C`: the INHIBITION was 36.45%.
`O=C(NCCn1ccnc1)c1ccn(-c2ccccc2F)n1`: the INHIBITION came to 7.27%.
In the case of `Cn1cccc1C(=O)N[C@@H]1CN(Cc2ccsc2)[C@@H]2COC[C@@H]21` it was -37.4%; in that of `COCCNc1ccc(CC2CCCN(C3CCOCC3)C2)nn1` (stereo not given), 7.71%; in that of `COCCc1ncc(-c2c(C#N)c(N)nc3c2CCc2[nH]ccc2-3)cn1`, 27.9%.
`Cc1nnc([C@H]2C[C@@H]3CCN(Cc4cc(C)on4)C[C@H]3O2)[nH]1`: the INHIBITION was determined as 35.8%.
With `Cc1nc(CN2C[C@@H]3CN(C(=O)c4ccoc4C)C[C@@H]3C2=O)cs1`, the INHIBITION came out at 64.9%.
The value for `O=c1[nH]c(NCc2cccc(-c3ccccc3)c2)nc2c1CCNC2` was 21.9%.
In the case of `CCc1nc2n(n1)CC(NCC1=Cc3ccc(OC)cc3OC1)CC2` (stereo not given) it was 32.3%; in that of `O=C(NCCc1ccco1)Nc1cc(C(F)(F)F)c[nH]c1=O`, 4.8%.
Regarding `COCC1CN(Cc2ccsc2)Cc2nn(C)cc21` (stereo not given), the INHIBITION is given as 22.2%.
On to `O=C(NC1CCCC1)[C@@H]1CN(Cc2nccs2)C[C@H]2OCC[C@H]21`, for which the INHIBITION was found to be 32.4%.
In the case of `CC1CCCN(Cc2ccc(CNC(=O)NCc3ccncc3)cc2)C1` (stereo not given), the INHIBITION is on record as 22.5%.
As to `O=C(c1ccco1)N1CCCC2(CCN(c3nncs3)C2)C1` (stereo not given), the INHIBITION is 56.6%.
With `Cc1cc(C)c(CN2CCCC23Cc2ccccc2CNC3=O)c(C)c1` (stereo not given), the INHIBITION is reported as 68.9%.
For `Cc1ccc(Cl)c(C)c1NC(=O)N1CCCN(Cc2ccccn2)CC1`, the INHIBITION was 46.3%.
For `Cc1cnc(N2CC[C@@H]3OC(COCC(=O)N(C)C)CC[C@@H]32)nc1` (stereo not given in full), the INHIBITION was 14.1%.
As for `CC(C(=O)N1CCCCC1)N1CCN(c2ncc(Cl)cn2)CC1` (stereo not given), the INHIBITION is recorded as -15%.
Take `COc1cccc(CNCc2ccc(F)cc2Cl)c1O`: the INHIBITION turned out to be -38%.
Take `Cc1cc(C(=O)N2CCCC2c2noc(C)n2)[nH]n1` (stereo not given): the INHIBITION was determined as 38.5%.
With `CCN1CC2(CC1=O)CN(C(=O)NC(C)C)CCN(S(C)(=O)=O)C2` (stereo not given), the INHIBITION was found to be 21.6%.
`CCN(Cc1nonc1C)C(=O)c1cc(C(F)(F)F)nn1C`: the INHIBITION is reported as 29.9%.
With `CC(C)Oc1ccc(C(=O)NCc2ccnc(N3CCCC3)c2)cn1`, the INHIBITION stood at 79.9%.
On to `c1cnc(N2CC[C@@H](OCC3CC3)[C@@H]2Cc2cccnc2)nc1`, for which the INHIBITION is given as 64.3%.
The value for `COc1cc(CN(C)CCc2ccncc2)c(SC)cc1OC` was 32.7%; that for `Cc1cnc(CC2COCCN(C(=O)CN3CCCCC3)C2)cn1` (stereo not given) was 30.4%.
Take `CSc1ccccc1C(C(=O)O)N1CCN(Cc2ccccn2)CC1` (stereo not given): the INHIBITION was determined as 33.5%.
Consider `CCc1csc(C2CCCN(C(=O)c3cnn(CC)c3)C2)n1` (stereo not given), for which the INHIBITION is on record as -19.7%.
In the case of `CN(C)S(=O)(=O)N1C[C@@H]2C[C@H](C(=O)Nc3cccnc3)[C@H](C1)O2` it was 43.9%; in that of `Cc1cc(S(C)(=O)=O)c(C)c(S(=O)(=O)N2CCN(C)CC2)c1`, 31.9%; in that of `COc1cnc(CSc2nnc(C)s2)cc1OCC(=O)NC(C)(C)C`, -3.11%.
Turning to `CC(C)C(C)N(C)C(=O)COc1ccccc1C#N` (stereo not given), the INHIBITION amounted to 16.8%.
Turning to `Cn1cnc2c(N3CCOCC3)nc(C3CCNCC3)cc21`, the INHIBITION was -76.7%.
With `c1cnc2c(c1)cc([C@@H]1CCCO1)n2CCN1CCOCC1`, the INHIBITION came to 0.301%.
For `CCc1nc(C2CCCN(C(=O)c3cccnc3O)C2)no1` (stereo not given), the INHIBITION is on record as 9.14%.
Take `Cc1ccc(NC(=O)CNc2ccccc2C(N)=O)c(C)c1`: the INHIBITION was 39.1%.
Consider `CN(Cc1cc(C(C)(C)C)n[nH]1)Cc1c[nH]nc1-c1ccc(F)cc1`, for which the INHIBITION is on record as 47.6%.
In the case of `CC(C)n1nc(Cn2cccc2)c2c1CN(C1CCOCC1)C2` it was 23.3%.
As for `Cn1cc(-c2c(C#N)c(N)nc3c2CCc2[nH]ccc2-3)cn1`, the INHIBITION came out at 60.1%.
As for `CC(=O)NCc1cc2n(n1)CCN(Cc1cccc(CCN)c1)C2`, the INHIBITION is -7.53%.
Consider `Cc1noc(C)c1C(=O)N1CCCC(c2cc(C(F)(F)F)[nH]n2)C1` (stereo not given), for which the INHIBITION stood at -27.9%.
Consider `CN(Cc1cccc2cnccc12)C(=O)CCc1n[nH]c2c1CCCC2`, for which the INHIBITION was 34.9%.
For `CN(C)CC(=O)N1CCC2(CC1)COC(COc1ccccn1)C2` (stereo not given), the INHIBITION was 35.3%.
The value for `Cc1cc(C)n(CC2CCCCN2C(=O)c2ccc3nncn3c2)n1` (stereo not given) was 5.97%; that for `Cc1ccoc1C(=O)N1CCOCC2(CCN(c3ncccn3)C2)C1` (stereo not given) was -19.9%.
For the molecule `Cc1cc(Oc2ccc(NC(=O)C3CC3)cc2)cc(C2CCNCC2)n1`, the INHIBITION is recorded as 10.535%.
As to `COc1ncccc1CNC(=O)Nc1cc(C)nn1C`, the INHIBITION is recorded as 29.7%.
Regarding `Cc1nc(N2CCN(C(=O)c3ccncc3)CC2)c2c(n1)c(C)nn2C`, the INHIBITION came to 33.3%.
In the case of `Cc1nc(N2CCN(S(C)(=O)=O)CC2)cc(-n2cnc(C)c2C)n1` it was 23.9%.
Regarding `Cc1nc(N2CCCC2)nc2c1CCN(Cc1nccn1C)CC2`, the INHIBITION turned out to be 46.6%.
In the case of `CCc1cnc(NCCCOC2CCCC2)nc1` it was -27%.
In the case of `CC(Nc1cccc(CN2CCOC2=O)c1)C(=O)Nc1ccccc1` (stereo not given), the INHIBITION was 35.4%.
The value for `N#Cc1ccc(CNCCc2cc(F)cc3c2OCOC3)cc1` was 28.8%.
Consider `Cc1nc(CN(C)C2CCN(Cc3cccc4cccnc34)C2)no1` (stereo not given), for which the INHIBITION was determined as 25.3%.
For `CN1CCN(C(=O)c2ccc3c(c2)[nH]c(=O)n3C2CCCC2)CC1`, the INHIBITION worked out at 58.2%.
For the molecule `CCNc1c(NC(=O)C(C)(C)C)c(=O)oc2ccccc12`, the INHIBITION is reported as -3.83%.
For the molecule `NC(=O)C1CCN(c2nc3nccc(-c4cccnc4)c3c(=O)[nH]2)CC1`, the INHIBITION was 47.4%.
In the case of `COCc1cc(N2CCN(c3ccc(Cl)cn3)CC2)n2nccc2n1`, the INHIBITION is on record as 54.5%.
The value for `Cc1cccc(CN2CCCC(O)(CNCCc3c[nH]cn3)C2=O)c1` (stereo not given) was 48.1%; that for `c1cc(NCc2ccncc2)nc(C2CCCNC2)c1` (stereo not given) was 18.4%; that for `COCCC(=O)N1CCC(c2noc3nc(C)cc(C(F)(F)F)c23)CC1` was 38.1%.
`c1nc(NCc2cc3n(n2)CCN(C2CCCCC2)C3)c2nc[nH]c2n1`: the INHIBITION is 78.5%.
Take `COCC1c2c(cnn2CC2CCOCC2)CCN1Cc1ccoc1` (stereo not given): the INHIBITION is reported as 14.4%.
For `Cc1cc(C)n(Cc2ccc(-c3noc(C(=O)NCCCO)n3)cc2)n1`, the INHIBITION is 33%.
The value for `c1ccc(OC[C@]23COC[C@H]2CN(C2CCOCC2)C3)nc1` was -4.32%; that for `c1ncn(Cc2cnc3n2CCN(Cc2ccsc2)CC3)n1` was 37%.
In the case of `CC(C)(C)c1coc([C@@H]2COCCN2Cc2ccccn2)n1`, the INHIBITION is -37.4%.
For the molecule `CC(c1ccc(F)cc1)n1ccnc1-c1cc2n(n1)CCCNC2` (stereo not given), the INHIBITION came to 58.3%.
In the case of `CCCc1noc(CCC(=O)N2CCCC2c2ccncc2)n1` (stereo not given) it was 13.3%; in that of `O=C1NC2(Cc3ccccc31)CN(CC1CCCC1)C2`, 45.8%; in that of `COc1ccc2nc(C)c(C(=O)NCCN3CCS(=O)(=O)CC3)cc2c1`, 46.9%.
As to `COc1cccc(F)c1C(C)NC(=O)NCc1cnc(C)s1` (stereo not given), the INHIBITION worked out at -8.66%.
The value for `CCc1ccc(-c2cn3c(C(=O)NCC(C)C(=O)NC)csc3n2)cc1` (stereo not given) was -147%.
On to `CN(C)CC(=O)N1C[C@@H]2CC[C@H](Oc3ccccc3Cl)[C@@H]2C1`, for which the INHIBITION is reported as 37.5%.
Consider `c1ccc(C(CC2CN(Cc3c[nH]cn3)CCO2)c2ccccc2)cc1` (stereo not given), for which the INHIBITION amounted to 72.1%.
As to `Cc1occc1C(=O)N1CCC2(CC1)CN(c1ccccn1)CCO2`, the INHIBITION worked out at 14.8%.
On to `Cc1ccc(C)c(OC2CCN(C(=O)CNc3ccccc3Cl)CC2)c1`, for which the INHIBITION was determined as 83.9%.
For `CC(NC(=O)NCC(F)(F)F)c1nncn1C` (stereo not given), the INHIBITION is recorded as 11.5%.
For `COc1cc(CN2CC[C@H](NC(C)=O)[C@@H](O)CC2)ccc1F`, the INHIBITION is on record as -13.7%.
For `CC(C)C(NC(=O)NCC1CC1)c1nnc2n1CCC2` (stereo not given), the INHIBITION is recorded as 43.4%.
With `CC(=O)N(Cc1ncc(C)o1)C1CCN(Cc2cnc(C)s2)C1` (stereo not given), the INHIBITION is recorded as 14.2%.
With `CC(NC1(CNC(=O)CC(C)(C)C)CCOCC1)c1ccccc1` (stereo not given), the INHIBITION was determined as -6.75%.
Regarding `O=C(Nc1ccccc1)N1CCC(n2cc3[nH]cccc-3c2=O)CC1`, the INHIBITION is given as 32%.
For the molecule `O=C(NCCO)C1(Cc2ccccc2-c2cccnc2)CCOCC1`, the INHIBITION was determined as -43%.
Take `Fc1ccc(OC2CCN(CCn3cncn3)CC2)cc1`: the INHIBITION worked out at -5.69%.
Take `Cc1cnc2c(S(=O)(=O)NC3CCS(=O)(=O)C3)cccc2c1` (stereo not given): the INHIBITION was found to be 10%.
The value for `Cc1ccc(OC(C)CNC(=O)c2c[nH]nn2)cc1` (stereo not given) was 0.0944%; that for `COCC(=O)N1CCCN(Cc2c(C)nc3ccc(Cl)cn23)CC1` was 73.6%.
Consider `Cc1cc(C)c(C(=O)NC(c2nnc3n2CCNCC3)C(C)C)c(C)c1` (stereo not given), for which the INHIBITION was found to be 37.7%.
The value for `O=S(=O)(c1ccccc1)N1CCC2(CCCN2Cc2cccnc2)C1` (stereo not given) was 55.5%.
The value for `Cc1nc(CN2CCCN(Cc3nc4ccccc4o3)CC2)no1` was -24.7%.
The value for `O=C(NCC(c1ccc(F)cc1)N1CCOCC1)Nc1cn[nH]c1` (stereo not given) was -57.4%.
Regarding `CCOCCN1CCN(C=C2NN=C(c3occc3C)O2)CC1`, the INHIBITION came out at 70.3%.
In the case of `Cc1nccn1-c1cccc(C2CCCN(C(=O)c3cc[nH]n3)C2)n1` (stereo not given), the INHIBITION was found to be 53.8%.
Take `O=C(NCc1ccon1)Nc1cc(F)ccc1N1CCCCC1`: the INHIBITION was determined as 28.8%.
With `COCCCNC(=O)CN(C)C(C)c1nc(C(C)C)no1` (stereo not given), the INHIBITION is reported as 59.3%.
In the case of `Cc1occc1C(=O)N1C[C@@H]2OCCN(c3ncccn3)[C@@H]2C1`, the INHIBITION is given as 11.5%.
As to `COc1cc(N2CCCC3(CCN(c4cccnc4)C3=O)C2)ncn1` (stereo not given), the INHIBITION is 84.7%.
Regarding `C1CCN(CCOC2CCNCC2)CC1`, the INHIBITION is reported as 3.63%.
In the case of `CCN(CC)S(=O)(=O)c1cc(Br)ccc1OC`, the INHIBITION is on record as -32.9%.
